hNpr1 antagonist: Natriuretic polypeptide receptor (hNpr1) antagonism - Primary qHTS. HEK293 hNpr1 GloSensor cGMP, ANP-stimulated luminescence. Potency, µM (series often up to 46.3 µM), inactives show top-dose activity change, negative = inhibition, usual class: inhibitors. 76,000 compounds, 1.6% hits. AID 1347048, 2019; calls by dose curve; also: nearly all actives have a fitted effect of over 60% in size
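Compound pre-incubated 30 min at room temperature on GloSensor-loaded HEK293 cells stably carrying hNpr1 and the pGS-40F cGMP biosensor. Stimulation uses hNppA at 0.1 nM final; luminescence is taken at baseline and 20 min post-agonist.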
HEK cytotox: Cytotoxic Profiling in HEK 293 Cell Line of Diverse Libraries Using Quantitative High-Throughput Screening; AID 1345083, 2018; 94,000 compounds, 6.6% hits; HEK 293 viability, ATP luminescence (CellTiter-Glo), 48-72 h; Potency, µM (top dose mostly 115 µM), inactives show at the highest dose activity change, negative = cytotoxicity, actives largely listed as inhibitors; also: nearly all actives have a fitted effect of over 60% in size
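Viability of HEK 293 cells, plated at 250 cells/well, was judged by cellular ATP after compound treatment for 48 or 72 hr. Luminescence was imaged 10 min after CellTiter-Glo addition at room temperature.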
SNCA expr inhib: Primary qHTS assay for inhibitors of alpha-synuclein gene (SNCA) expression; AID 1671194, 2021; Potency, µM (titrated, usually from 57.2 µM), for the others: at the highest dose activity change, negative = inhibition, hits mostly inhibitors; HEK-293 SNCA-luciferase knock-in, luminescence, 24 h; 140,000 compounds, 0.17% hits;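 also: plate controls were DMSO cells for no effect and cell-free wells for full effect; nearly all actives have a fitted effect of over 45% in size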
FLuc inh: Firefly luciferase inhibition profiling of diverse chemical library using quantitative high-throughput screening; Luciferin 4-monooxygenase (Photinus pyralis), P08659; purified P. pyralis luciferase, luminescence, biochemical; Potency, µM (series often up to 115 µM), hits mostly inhibitors; 76,000 compounds, 2.5% hits; also: nearly all actives have a fitted effect of over 65% in size
Target sequence (P08659 whole entry, looked up): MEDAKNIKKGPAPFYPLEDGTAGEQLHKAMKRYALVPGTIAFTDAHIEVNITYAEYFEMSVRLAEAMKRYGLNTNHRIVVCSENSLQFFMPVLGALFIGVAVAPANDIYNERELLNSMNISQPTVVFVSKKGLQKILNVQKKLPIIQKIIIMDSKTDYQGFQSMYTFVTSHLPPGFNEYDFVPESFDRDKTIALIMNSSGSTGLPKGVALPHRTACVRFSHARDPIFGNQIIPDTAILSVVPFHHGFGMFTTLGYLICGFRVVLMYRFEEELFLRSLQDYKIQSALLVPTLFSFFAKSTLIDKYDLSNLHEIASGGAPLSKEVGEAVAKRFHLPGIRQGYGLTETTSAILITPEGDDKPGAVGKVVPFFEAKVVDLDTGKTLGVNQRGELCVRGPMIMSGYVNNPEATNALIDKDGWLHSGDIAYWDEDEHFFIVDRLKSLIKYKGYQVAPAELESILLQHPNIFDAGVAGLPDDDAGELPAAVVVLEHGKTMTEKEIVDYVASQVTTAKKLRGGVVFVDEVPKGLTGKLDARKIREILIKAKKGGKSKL
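Luminescence read by CCD imaging after purified firefly luciferase (10nM final) was added to substrate buffer holding 10uM D-luciferin and 10uM ATP, pH 7.5, pre-dosed with compound.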
SNCA viab count: GF-AFC viability counterscreen for inhibitors of alpha-synuclein gene (SNCA) expression. HEK-293-SNCA-luc viability, GF-AFC fluorescence, 24 h. Potency, µM (doses to about 57.1 µM), inactives show at the highest dose activity change, negative = cytotoxicity, usual class: cytotoxic. 150,000 compounds, 0.12% hits;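 also: 0% = DMSO-treated cells and -100% = medium-only wells without cells; nearly all actives have a fitted effect of over 30% in size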
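Cytotoxicity counterscreen: after 24 h compound treatment of genome-edited SNCA-luciferase HEK-293 cells, live-cell protease substrate GF-AFC read by fluorescence after 30 min; activity scaled between DMSO (0%) and medium-only (-100%), curves Hill-fitted.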
3T3 cytotox: Cytotoxic Profiling in NIH 3T3 Cell Line of Diverse Libraries Using Quantitative High-Throughput Screening; NIH 3T3 viability, CellTiter-Glo ATP luminescence, 48-72 h; Potency, µM (series often up to 96.7 µM), for the others: at the top dose activity change, negative = cytotoxicity, usual class: inhibitors; 94,000 compounds, 4.3% hits; also: nearly all actives have a fitted effect of over 55% in size
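Viability of NIH 3T3 cells after 48 or 72 hr compound treatment at 37 °C was assessed by CellTiter-Glo, with luminescence imaged following a 10 min room-temperature step.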
* = called active by the depositor; ! = repeats disagree; [ ] = another dose, or the depositor's remark. Sampled rows, rich in hits. Any-hit rate of the full collection: about 7.2%. Unless noted, calls follow the shape of the dose curve; as a rule, active = well fitted curve in the direction sought with a large enough effect; inconclusive = small, poorly fitted or top-dose-only effect, or another doubt; inactive = no such curve, though single readings can be large; an effect the other way counts as inactive or inconclusive. Unless noted, % is scaled to controls: 0 for no effect and ±100 for the full control effect; potency is read from the fitted curve at half-maximal effect.

Screening O=C(Nc1cnc(-c2ccc(Cl)cc2)nc1)c1ccccc1F returned hNpr1 antagonist -23.3%, HEK cytotox -9.2%, SNCA expr inhib 124.4%, FLuc inh 0.794µM*, SNCA viab count 6.8% and 3T3 cytotox 2.5%.
For Cc1ccc(N2CCN(C(=O)c3cc4n(n3)CC(c3ccc(Cl)cc3)OC4)CC2)cc1 (stereo unspecified) the results were hNpr1 antagonist inconclusive, HEK cytotox inconclusive, SNCA expr inhib -10.3%, FLuc inh inactive, SNCA viab count -7.3% and 3T3 cytotox inconclusive.
Screening COc1cc(NC(=O)C2CCc3ncc(-c4ccsc4)n3C2)cc(OC)c1 (stereo unspecified) returned hNpr1 antagonist -14.0%, HEK cytotox inconclusive, SNCA expr inhib 9.8%, FLuc inh inactive, SNCA viab count 0.9% and 3T3 cytotox inconclusive.
`COc1ccc(-c2[nH]nc3ncc(-c4cn[nH]c4)nc23)c(C)c1` gave hNpr1 antagonist 0.4%[70.6 µM], HEK cytotox inconclusive, SNCA expr inhib -20.3%[87.6 µM], FLuc inh inactive, SNCA viab count -26.4%[87.6 µM] and 3T3 cytotox inconclusive.
For CC(=O)NC1(C)CCN(Cc2ccc(-c3cccc(Cl)c3)cc2)C1 (stereo unspecified) the results were hNpr1 antagonist -22.4%[70.6 µM], HEK cytotox 89.1µM*, SNCA expr inhib -3.9%[87.6 µM], FLuc inh inactive, SNCA viab count -11.3%[87.6 µM] and 3T3 cytotox inconclusive.
`COc1ccc(C(=O)NC2CCN(Cc3ccc(-c4cc(F)ccc4OC)cc3)C2)cc1` (stereo unspecified) gave HEK cytotox 22.4µM* and 3T3 cytotox 17.8µM*.
`COc1ccc(-c2noc([C@@H]3Cc4nc[nH]c4CN3Cc3cccs3)n2)cc1` gave hNpr1 antagonist -17.1%[70.6 µM], HEK cytotox inconclusive, SNCA expr inhib inconclusive, FLuc inh 70.8µM*, SNCA viab count -21.5%[87.6 µM] and 3T3 cytotox 89.1µM*.
Screening COc1ccc(CN2Cc3[nH]nc(-c4ccc(N5CCN(C)CC5)cc4)c3CC2=O)cc1 returned hNpr1 antagonist -3.2%[70.6 µM], HEK cytotox 44.7µM*, SNCA expr inhib 2.6%[87.6 µM], FLuc inh inactive, SNCA viab count 6.4%[87.6 µM] and 3T3 cytotox 79.4µM*.
CC1=C[C@@H](CN)[C@H](C(C)C)C[C@H]1Cc1nc2ccccc2[nH]1 was read as hNpr1 antagonist -17.2%[70.6 µM], HEK cytotox inconclusive, SNCA expr inhib inconclusive, FLuc inh inactive, SNCA viab count -12.6%[87.6 µM] and 3T3 cytotox inconclusive.
`O=C(c1ccccc1)N1CCn2c(nn(-c3ccc(F)cc3)c2=O)C1` gave hNpr1 antagonist 2.4%[70.6 µM], HEK cytotox 100µM*, SNCA expr inhib 0.2%[87.6 µM], FLuc inh inactive, SNCA viab count -5.3%[87.6 µM] and 3T3 cytotox -18.6%[138 µM].
`O=C1CCN(C(=O)C2CCN(C(=O)C3CC3)CC2)CCCCCCN1` gave hNpr1 antagonist 3.0%, HEK cytotox -13.5%, SNCA expr inhib 36.5%, FLuc inh inactive, SNCA viab count 5.6% and 3T3 cytotox -16.0%.
For COc1cccc(C(=O)Nc2ccc3c(c2)CN(Cc2ccccc2F)C(=O)CO3)c1 the results were hNpr1 antagonist -2.4%, HEK cytotox inconclusive, SNCA expr inhib 8.1%, FLuc inh inconclusive, SNCA viab count 1.8% and 3T3 cytotox inconclusive.
Screening COc1ccc(-c2[nH]nc3ncc(-c4ccccc4O)nc23)cc1F returned hNpr1 antagonist -2.2%[70.6 µM], HEK cytotox inconclusive, SNCA expr inhib inconclusive, FLuc inh inactive, SNCA viab count -26.3%[87.6 µM] and 3T3 cytotox inconclusive.
For COc1cc(OC)cc(C(=O)NC2CCN(c3cc(-c4ccc(F)cc4)[nH]n3)CC2)c1 the results were hNpr1 antagonist -21.8%, HEK cytotox inconclusive, SNCA expr inhib -40.7%, FLuc inh inactive, SNCA viab count -18.6% and 3T3 cytotox 35.5µM*.
`COc1cc2c(cc1CNc1ncncn1)CCC2` gave hNpr1 antagonist 0.0%, HEK cytotox inconclusive, SNCA expr inhib 4.1%, FLuc inh inactive, SNCA viab count 1.4% and 3T3 cytotox inconclusive.
Screening COC(=O)CCNC(=O)C1c2ccccc2C(=O)N(Cc2ccccc2)C12CCCC2 (stereo unspecified) returned hNpr1 antagonist 0.7%, HEK cytotox -8.7%, SNCA expr inhib -6.3%, FLuc inh inactive, SNCA viab count inconclusive and 3T3 cytotox 4.6%.
`Cc1nc(N2CCC(NC(=O)c3cc4ccccc4[nH]3)CC2)cc(C(F)(F)F)n1` gave hNpr1 antagonist 7.94µM*, HEK cytotox inconclusive, SNCA expr inhib 5.4%, FLuc inh inconclusive, SNCA viab count -5.6% and 3T3 cytotox inconclusive.
For Cc1ccccc1C(=O)N1CCC2(CC1)CC(c1cccc(C(F)(F)F)c1)=NO2 the results were HEK cytotox 31.6µM* and 3T3 cytotox inconclusive.
For CC1(C)CNC(=O)c2nc(CCSCc3ccco3)[nH]c2C1 the results were hNpr1 antagonist -1.1%, HEK cytotox 0.3%, SNCA expr inhib -15.5%, FLuc inh inactive, SNCA viab count -4.9% and 3T3 cytotox 0.1%.
For COc1ccc(CN2CCc3nc(N4CCN(C)CC4)[nH]c(=O)c3CC2)cc1 the results were hNpr1 antagonist 7.1%, HEK cytotox 1.9%, SNCA expr inhib -3.5%, FLuc inh inactive, SNCA viab count -5.1% and 3T3 cytotox -1.0%.
COc1ccc(OC)c(NC(=O)c2cccc3c2CCN3C(=O)c2ccc(F)cc2)c1 was read as hNpr1 antagonist -11.6%, HEK cytotox inconclusive, SNCA expr inhib 26.7%, FLuc inh inactive, SNCA viab count 3.2% and 3T3 cytotox -23.9%.
For CCn1nccc1C(=O)NCc1cc(C)cc2c(C)c(-c3ccccc3)[nH]c12 the results were hNpr1 antagonist inconclusive, HEK cytotox 28.2µM*, SNCA expr inhib -8.9%, FLuc inh 15.8µM*, SNCA viab count inconclusive and 3T3 cytotox 39.8µM*.
`COc1cc(C(=O)NCc2c(C)noc2C)ccc1OC1CCN(C(C)=O)CC1` gave hNpr1 antagonist 5.8%, HEK cytotox -15.6%, SNCA expr inhib 2.9%, FLuc inh inactive, SNCA viab count 2.7% and 3T3 cytotox -7.6%.
CCn1ccc(C(=O)N2CCC(c3nnc(Cn4cncn4)n3C)CC2)n1 was read as hNpr1 antagonist 0.9%, HEK cytotox -15.3%, SNCA expr inhib 7.0%, FLuc inh inactive, SNCA viab count -9.0% and 3T3 cytotox -6.2%.
`COCCC(=O)N1CC(Oc2ccc(-c3noc(-c4ccccc4)n3)cc2)C1` gave hNpr1 antagonist 20µM*, HEK cytotox 22.4µM*, SNCA expr inhib 27.9%, FLuc inh 12.6µM*, SNCA viab count -13.6% and 3T3 cytotox inconclusive.

Screening results from PubChem BioAssay.
